Source: PubChem BioAssay (NCATS)
Inconclusive results are not listed. Unmarked numbers belong to inactive results. Activity calls are given as the source filed them. Calls come from the whole dose curve.

Each molecule was assayed against Retinoic acid receptor RXR-alpha (Homo sapiens) (UniProt P19793) (assay: qHTS assay for small molecule agonists of retinoid X receptor alpha signaling (AID 588544)). Conditions: HEK293T RXRa-UAS-bla, beta-lactamase reporter, 18 h; series mostly up to 76.7 µM; activation: at the top concentration.
Source text: NIH Chemical Genomics Center [NCGC] U.S. Environmental Protection Agency [EPA] National Institutes of Environmental Health Sciences [NIEHS] National Toxicology Program [NTP] NCGC Assay Overview The Retinoid X receptor (RXR), a nuclear hormone receptor is expressed in liver, spleen, placenta, epidermis, central nervous system. These receptors are able to form homo and heterodimers with other nuclear receptors and due to this heterodimerizing ability, RXR functions as master regulators producing diverse physiological effects. Three subtypes of RXR exist; alpha, beta and gamma. Retinoid X receptor alpha (RXR-alpha) has potential roles in metabolic signaling pathways, skin alopecia, dermal cysts, cardiac development, insulin sensitization etc. Therefore screening environmental chemicals on RXR-alpha signaling can be used for the studies focused on such therapeutic applications.
NCGC Assay Protocol Summary Using a beta-lactamase reporter-gene under control of Retinoid X receptor--alpha (RXR-alpha) response element, a cell-based assay [GeneBLAzer (RXR-alpha -UAS-bla assay developed by Invitrogen] was used to measure RXR-alpha ligands signaling. GeneBLAzer RXR-alpha -UAS-bla HEK293T cells were used with assay medium containing 2% charcoal-stripped FBS. The assay was performed in clear bottom black Greiner 1536-well plates. 9-cis-retinoic acid was used in the screen as the positive control. Library compounds were measured for their ability to stimulate the reporter gene activity. Compounds were screened in a titration series in 1536-well format. The fluorescence intensity (405 nm excitation, 460/530 nm emission) was measured using an EnVision plate reader. Data was normalized relative to 9-cis-retinoic acid control (500 nM, 100%), and DMSO only wells (basal, 0%). Concentration-response titration points for each compound were fitted to the Hill equation yielding concentrations of half-maximal stimulation (EC50) and maximal response (efficacy) values. qHTS protocol for RXR-alpha beta-lactamase assay in agonist mode [Step] [Parameter] [Value] [Description] 1. Reagent; 6 uL; 2500 cells/well 2. Incubation; 37 C for 4 hrs 3. Compounds; 23 nL; 0.59 nM to 92 uM 4. Controls (9-cis-retinoic acid); 23 nL, - One column with dose response, start 38 uM, 1:3 dilutions in duplicates - Final concentrations of 500 nM and 50 nM in two columns 5. Incubation; 37 C for 18 hrs 6. Detection reagent; 1 uL of CCF4-dye 7. Incubation; RT for 2 hrs 8. Detection; Fluorescence; Envision plate reader

Retinoic acid receptor RXR-alpha (Homo sapiens), sequence (P19793 whole entry, looked up): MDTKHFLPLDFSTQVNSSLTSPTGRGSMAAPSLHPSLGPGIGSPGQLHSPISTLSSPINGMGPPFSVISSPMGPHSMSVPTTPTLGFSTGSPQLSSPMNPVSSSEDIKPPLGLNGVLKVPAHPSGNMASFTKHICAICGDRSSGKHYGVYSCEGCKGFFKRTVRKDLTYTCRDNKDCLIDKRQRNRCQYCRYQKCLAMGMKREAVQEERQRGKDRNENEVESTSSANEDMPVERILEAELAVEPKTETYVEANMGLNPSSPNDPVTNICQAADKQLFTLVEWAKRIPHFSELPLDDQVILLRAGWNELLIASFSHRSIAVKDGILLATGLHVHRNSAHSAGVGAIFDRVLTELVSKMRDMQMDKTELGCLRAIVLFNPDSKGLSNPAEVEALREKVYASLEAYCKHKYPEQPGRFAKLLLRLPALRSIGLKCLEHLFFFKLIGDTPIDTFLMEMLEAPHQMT

Row | Structure (SMILES) | activation [%] | Potency
1 | CCCSC(=O)Cl | 4.11 | 
2 | O=S1OCC2C(CO1)C1(Cl)C(Cl)=C(Cl)C2(Cl)C1(Cl)Cl (stereo not given) | -8.07 | 
3 | CCCCCCCC(=O)Cl | -7.55 | 
4 | S=C=Nc1cccc2ccccc12 | -13.5 | 
5 | CCC[CH2][Sn]([Cl])([Cl])[Cl] |  | inactive
6 | Cc1cccc([N+](=O)[O-])c1 |  | inactive
7 | O=C(Cl)/C=C/C(=O)Cl | 0.691 | 
8 | C[N+](C)(C)Cc1ccccc1 |  | inactive
9 | CC(C)(C)OOC(C)(C)C | 1.08 | 
10 | ClCBr | 5.4 | 
11 | Clc1nc(Cl)nc(Cl)n1 |  | inactive
12 | CCC(=O)Nc1ccc(Cl)c(Cl)c1 | -8.78 | 
13 | Cc1ccccc1N |  | inactive
14 | COC(=O)NC(=S)Nc1ccccc1NC(=S)NC(=O)OC |  | inactive
15 | CCc1cccc(CC)c1N(COC)C(=O)CCl | -12.8 | 
16 | BrCCBr |  | inactive
17 | N#Cc1c(Cl)cccc1Cl | 1.35 | 
18 | C=CC(=O)OCC | 6.95 | 
19 | COP(=S)(OC)Oc1ccc([N+](=O)[O-])cc1 |  | inactive
20 | C1CCC2CCCCC2C1 (stereo not given) | 4.46 | 

Row | Structure (SMILES) | activation [%] | Potency
21 | O=C(Cl)C(Cl)(Cl)Cl | -3.48 | 
22 | Nc1c(Cl)c(Cl)nc(C(=O)O)c1Cl | -14.5 | 
23 | CC(C)(C)OO |  | inactive
24 | CC(=O)[O-].CC(=O)[O-].O.O.O.[Pb+2] |  | inactive
25 | CC(Cl)Cl | 5.18 | 
26 | C=CC(N)=O |  | inactive
27 | CCCC(=O)Cl | 2.84 | 
28 | ClC(Cl)=C(c1ccc(Cl)cc1)c1ccc(Cl)cc1 | -12.2 | 
29 | O=C(O)COc1cc(Cl)c(Cl)cc1Cl | -27.6 | 
30 | Clc1nc(Cl)nc(Nc2ccccc2Cl)n1 | -0.134 | 
31 | C=CC(C)=O | 11.8 | 
32 | CC(C)(c1ccccc1)c1ccc(O)cc1 |  | inactive
33 | ClC(Cl)=C(Cl)Cl |  | inactive
34 | CNC(=O)CSP(=S)(OC)OC | 1.84 | 
35 | C=CC1CC=CCC1 (stereo not given) |  | inactive
36 | CCNc1nc(Cl)nc(NC(C)C)n1 |  | inactive
37 | CC(C)(OO)c1ccccc1 |  | inactive
38 | N#CCCCl |  | inactive
39 | Clc1ccc2ccccc2c1 | 7.05 | 
40 | CC(C)Nc1nc(Cl)nc(NC(C)C)n1 | -3.58 | 
